In the library only some 2.7% were active in any assay of this set; here they are far more common.
PP5 inh – PP5 (human) phosphatase inhibition; P53041; purified PP5c, OMFP substrate fluorescence; inhibition, % at 6.7 µM; 320,000 tested, 0.18% active; AID 1987;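 active = inhibition above the campaign's mean inhibition across all tested compounds plus 3 SD, cut at about 9.5% in these data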;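 also: 0% = DMSO only and 100% = 100 µM cantharidin control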
PP1 inh – PP1-alpha (human) inhibition in PP5 counter-screen. P62136. purified PP1alpha, OMFP fluorescence. inhibition, % at 6.7 µM. 320,000 tested, 0.9% active. AID 2235;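 active = inhibition above the mean inhibition of all tested compounds plus 3 SD, computed separately for each screening campaign, cut at about 15% in these data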
TMEM16A act – mouse TMEM16A channel activation, primary screen. Q8BHY3. HEK293 TMEM16A/YFP-H148Q/I152L, iodide quench fluorescence; stronger effect = lower value. B-score at 10 µM. 340,000 tested, 0.3% active. AID 623877;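 active = fluorescence-ratio B-score plate-corrected deviation score at least 3 library SD below zero, with starting fluorescence score within 5 deviations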;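 also: channel opened by trigger with iodide after compound preincubation; score built on the fluorescence ratio of max minus min over baseline; more negative score means more quench and so TMEM16A activation or potentiation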
TMEM16A inh – inhibitors of mouse TMEM16A calcium-activated chloride channel. normalized B-score (activity score, 25-100; higher = stronger inhibition) at 10 µM. Q8BHY3. 310,000 tested, 1.2% active. HEK293 TMEM16A/YFP iodide influx fluorescence, ionomycin;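 active = ratio plate-corrected score three or more library SD toward inhibition, starting fluorescence score within five deviations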;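 also: score derived from kinetic fluorescence span divided by baseline fluorescence per well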
FID counter – counter-screen for HCV NS3 helicase inhibitors: DNA intercalator displacement; DNA fluorescent intercalator displacement, fluorescence; inhibition, % at 7.9 µM; 290,000 tested, 0.17% active; AID 1845; in the data active = inhibition above about 37%;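 also: 0% = vehicle and 100% = reference compound; higher means more ethidium bromide displaced from hairpin DNA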
PREPL inh – inhibits the human prolyl oligopeptidase-like enzyme; recombinant PREPL, fluorescence polarization activity-based probe; 320,000 tested, 0.68% active; inhibition, % at 5.96 µM; in the data active = inhibition above about 43%;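 also: 0% = enzyme with DMSO and 100% = wells lacking enzyme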
An asterisk follows results filed as active; i = inactive; · = not tested or not shown; ! = not confirmed by another sample.

SMILES	PP5 inh	PP1 inh	TMEM16A act	TMEM16A inh	FID counter	PREPL inh
CN(C)C(=O)N(CCCN1CCOCC1)Cc1cccc2ccccc12	0	-2	i	i	2	29
NC(=O)C1CCCN(C(=O)c2ccc(S(=O)(=O)N3CCCCCC3)cc2)C1 (stereo unspecified)	1	-3	-13*	·	·	5
Cc1ccc(C(=O)Oc2ccccc2N2CCOCC2)cc1	0	-5	i	i	-16	-2
CCc1ccc(/C=C2\SC(=S)N(CCCC(=O)Nc3ccc(C(=O)O)cc3)C2=O)cc1	2	-1	i	100*	-26	5
CC(Oc1ccc(Cl)cc1Cl)c1nc(-c2ccc(NC(=O)c3ccncc3)cc2)no1 (stereo unspecified)	3	4	i	25*	-2	-34
CCN1C(=O)CCC(C(=O)O)C1c1ccc(OC)cc1 (stereo unspecified)	1	-1	i	i	3	4
Cc1cccc(-c2nc(CN3CCCC(C(=O)NC4CCCCC4)C3)c(C)o2)c1 (stereo unspecified)	1	0	i	25*	16	29
COC(=O)c1cc(C(=O)c2ccc(C(C)(C)C)cc2)c[nH]1	4	-1	i	25*	-20	15
COc1ccc(/C=C/C(=O)NC(=S)NCc2ccccc2)cc1OC	0	16*	i	i	-10	6
COc1ccc(N2CCN(C(=O)c3ccc4c(c3)NC(=O)C(CSCc3c(F)cccc3Cl)N4)CC2)cc1 (stereo unspecified)	1	25*	·	i	-26	27
COC(=O)Cn1cnc2c(cnn2-c2ccc(C)cc2)c1=O	0	-1	i	i	-6	5
Cc1ccc(OCC(=O)c2ccc3c(c2)CCCC3)cc1C	1	1	i	i	-5	8
Nc1ncnc2c1ncn2[C@@H]1O[C@H](CNCc2ccccc2OCc2ccc(Cl)cc2Cl)[C@@H](O)[C@H]1O	·	·	i	·	·	-128
CCCCNC(=O)c1onc(CSc2ccccc2)c1C(=O)O	-3	-4	i	i	-14	-2
CCOC(=O)c1sc(NC(=O)c2cc(-c3ccccc3C)nc3ccccc23)c(C#N)c1C	0	-1	i	100*	-6	-3
CCCCNC(=S)Nc1cccc(S(=O)(=O)NC2=NCCC2)c1	-1	16*	i	i	·	13
CN(C)CCNc1c2c(nc3ccccc13)CCC2	2	-2	i	i	45*	11
CC(C)(C)OC(=O)NCCCCCc1nnc(SCc2cccc(F)c2)o1	2	-2	i	25*	-47	8
CC(NC(=O)COC(=O)c1ccccc1F)C1CC2CCC1C2 (stereo unspecified)	·	·	i	·	·	10
CC(=O)N1CCc2cc(S(=O)(=O)NC(CC(C)C)C(=O)N3CCCC3)ccc21 (stereo unspecified)	0	2	i	i	-19	5
O=C(C1=C[C@@H]2[C@H]3C(=O)N(c4cccc(Cl)c4)C(=O)[C@H]3[C@@H](C(=O)c3ccc(Cl)cc3)N2C=C1)c1ccccc1	2	6	i	i	-11	3
COc1ccc(C(CNC(=O)CN(C)S(=O)(=O)c2ccc(C)cc2)N2CCCC2)cc1 (stereo unspecified)	·	·	i	·	·	6
COc1ccc(-c2c[n+]3c(n2-c2ccccc2)SCC3)cc1OC	1	-1	-29*	i	-1	11
c1ccc(-c2cc(NCCN3CCCCC3)c3ccccc3n2)cc1	1	0	i	i	74*	-36
CC1=C(C(=O)Nc2ccccc2)C(c2ccco2)C(C#N)=C(SCC(=O)OC(C)C)N1 (stereo unspecified)	3	-1	i	i	-27	-11
SMILES	PP5 inh	PP1 inh	TMEM16A act	TMEM16A inh	FID counter	PREPL inh
CCC(C)(C)NC(=O)CN(C(=O)CCC(=O)Nc1nccs1)c1ccc(C)cc1	2	3	i	i	-40	-4
COc1cccc(/C=C/C(=O)N2CCN(c3n[nH]c(=O)[nH]c3=O)CC2)c1OC	-1	4	i	i	-17	12
COc1ccc(/C=C/C(=O)NC(=S)NNC(=O)Cc2cccs2)cc1OC	2	3	i	i	-12	17
CC(=O)Nc1ccc(NC(=O)C2C3C=CC(C3)C2C(=O)O)cc1 (stereo unspecified)	-1	-1	i	i	-2	8
COc1ccc(CCNC(=O)CCn2c(=O)c3cccn3c3cccnc32)cc1OC	2	-1	i	i	-31	5
C(=C\n1nnc2ccccc21)/c1ccccn1	1	-2	i	i	·	-9
CC(C)(CCl)C(=O)Nc1ccnc(-c2ccncc2)n1	-2	-2	i	i	1	-7
COc1cc(/C=N/NC(=O)COc2c(C)cc([N+](=O)[O-])cc2C)ccc1OC(=O)c1ccccc1	5	12	i	i	-14	71*
COc1ccc(C(=O)c2c(C)c3ccccc3n2CC(O)CNC(C)C)cc1 (stereo unspecified)	-2	3	i	i	37*	11
C[C@@H]1CN([C@H](C)CO)C(=O)c2cc(NC(=O)c3ccncc3)ccc2O[C@@H]1CN(C)C(=O)Nc1ccccc1	·	·	i	·	·	14
Cc1ccc2sc(NNC(=O)c3cc(=O)c4ccccc4o3)nc2c1C	2	7	i	100*	-12	11
O=C1/C(=C\c2ccccc2)SC(=S)N1CCC(=O)N1CCCCC1CCO (stereo unspecified)	1	4	i	i	-54	43
Cn1c(SCC(=O)O)nnc1-c1cccc(NC(=O)c2cccc3ccccc23)c1	-1	1	i	i	-40	21
Cc1ccc(-n2nc(CN3CCOCC3)c(-c3ccccc3)c2N)c(C)c1	0	-1	i	i	-3	6
COc1ccc(OCc2n(CC(=O)OC3CC(C)CCC3C(C)C)c3ccccc3[n+]2C)cc1 (stereo unspecified)	2	16*	i	i	40*	39
O=[N+]([O-])c1cccc(S(=O)(=O)/N=C(/Nc2ccccc2)c2ccccc2)c1	·	·	i	·	·	0
Cc1cc(NC(=O)COC(=O)C2CCN(S(=O)(=O)c3cccc(Cl)c3Cl)CC2)no1	1	-1	i	100*	-9	7
COc1ccc(C2=C(CN(C)C)C(c3ccccc3)c3ccccc3O2)cc1 (stereo unspecified)	1	1	i	i	46*!	-1
Cc1ccc(-c2nnc(SCCC(=O)N3CCOCC3)o2)cc1	0	-2	-39*	i	-18	18
CCN(CC)CCNC(=O)c1ccc2c(c1NCCO)C(=O)c1ccccc1C2=O	0	-2	·	i	42*	37
NC(=O)c1oc2ccccc2c1NC(=O)c1ccc(F)cc1	2	-1	i	i	0	-3
c1ccc(-c2ccc(C(c3ccccc3)n3ccnc3)cc2)cc1 (stereo unspecified)	-1	16*	i	i	-9	-4

Screening data from PubChem.
